The whole screen tested about 5,500 compounds, of which about 2,000 (36%) were called active. Another 18% or so got no clear call; they are omitted. Cut-off read from the data, not from the text of the source: active = normalized growth mostly below about 0.91 (no sharp cut-off); inconclusive = no clear call, values can overlap the other calls; inactive = mostly above about 0.92. The list shows a part of the results.
Assay: chemical genetic growth profiling, strain panel (AID 1159580);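 note: tested at 20 µM; growth read once vehicle control cultures reached saturation at 30 °C; 1 = growth at the plate median or of vehicle wells; lower values mean less growth of the strain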
Settings: S. cerevisiae deletion strains, growth OD

Measured: normalized growth

CNCC[C@@H](Oc1ccc(C(F)(F)F)cc1)c1ccccc1
inactive: locus YAL040C, strain CLN3, active compounds read low 1.04 | locus YCL061C, strain MRC1 (second series), active compounds read low 0.977 | locus YDR150W, strain NUM1, active compounds read low 0.998 | locus YDR363W, strain ESC2, active compounds read low 0.943 | locus YER002W, strain NOP16, active compounds read low 0.993 | locus YGR078C, strain PAC10, active compounds read low 1.01 | locus YJR075W, strain HOC1, active compounds read low 0.982 | locus YMR307W, strain GAS1, active compounds read low 0.999 | locus YNL128W, strain TEP1, active compounds read low 1.03 | locus YNL153C, strain GIM3, active compounds read low 1.01 | locus YNL175C, strain NOP13, active compounds read low 1.04 | locus YNL197C, strain WHI3, active compounds read low 1.01 | locus YNL224C, strain SQS1, active compounds read low 1.02 | locus YNL322C, strain KRE1, active compounds read low 0.963 | locus YOR083W, strain WHI5 (second series), active compounds read low 1.01 | locus YPL055C, strain LGE1, active compounds read low 0.975 | locus YPL241C, strain CIN2, active compounds read low 0.978

Reference: PubChem BioAssay AID1159580 (chemical genetic matrix, 2015)
